According to PubChem BioAssay (NCATS):
Results filed as inconclusive are left out. Where a call stands in place of a potency, no number is given. Active and inactive are the calls of the source. Calls follow the shape of the dose curve; as a rule, active = well fitted inhibition curve with a large enough effect; inconclusive = small, poorly fitted or top-dose-only effect; inactive = flat fitted curve, though single readings scatter.

Key:
Test in all cases: qHTS profiling for inhibitors of Plasmodium falciparum proliferation (AID 504749); also: nearly all actives have a fitted effect of over 60% in size
Conditions in all cases: P. falciparum in erythrocytes, SYBR Green DNA, 72 h; series mostly up to 28.7 µM
ATS95 = system: ATS95
Outline: (§1)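 SYBR Green fluorescence of parasite DNA, read after lysis and overnight dark incubation, measured growth over 72 h in erythrocyte culture at 0.3% parasitemia and 2.5% hematocrit. Data normalised to DMSO and 0.29 uM artemisinin, with plate-drift correction.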

C2A = system: C2A
Outline: as §1

CP192 = system: CP192
Outline: as §1

CP194 = system: CP194
Outline: as §1

CP237 = system: CP237
Outline: as §1

CP250 = system: CP250
Outline: as §1

CP256 = system: CP256
Outline: as §1

CP260 = system: CP260
Outline: as §1

CP269 = system: CP269
Outline: as §1

CP315 = system: CP315
Outline: as §1

CP329 = system: CP329
Outline: as §1

DIV30 = system: DIV30
Outline: as §1

ECU = system: ECU
Outline: as §1

HB3 = system: HB3
Outline: as §1

JCK = system: JCK
Outline: as §1

PC15 = system: PC15
Outline: as §1

PC49 = system: PC49
Outline: as §1

SC27B = system: SC27B
Outline: as §1

TAB113 = system: TAB113
Outline: as §1

TAB165 = system: TAB165
Outline: as §1
Potency is read from the fitted curve at half-maximal effect.

Compound | Potency (ATS95) | Potency (C2A) | Potency (CP192) | Potency (CP194) | Potency (CP237) | Potency (CP250) | Potency (CP256) | Potency (CP260) | Potency (CP269) | Potency (CP315) | Potency (CP329) | Potency (DIV30) | Potency (ECU) | Potency (HB3) | Potency (JCK) | Potency (PC15) | Potency (PC49) | Potency (SC27B) | Potency (TAB113) | Potency (TAB165)
O=C1[C@@H]2C[C@@H]3C[C@H]1C[C@@](O)(C3)C2 | inactive | inactive | inactive | inactive | inactive | inactive | inactive | inactive | inactive | inactive | inactive | inactive | inactive | inactive | inactive | inactive | inactive | inactive | inactive | inactive
CC(=O)NC1[C@H](O)C[C@@](O)(C(=O)O)O[C@H]1[C@H](O)[C@H](O)CO (stereo partly drawn) | inactive | inactive | inactive | inactive | inactive | inactive | inactive | inactive | inactive | inactive | inactive | inactive | inactive | inactive | inactive | inactive | inactive | inactive | inactive | inactive
C=NC(C(=O)NC1C(=O)N2C1SC(C)(C)C2C(=O)O)c1ccccc1 (stereo not drawn) | inactive | inactive | inactive | inactive | inactive | inactive | inactive | inactive | inactive | inactive | inactive | inactive | inactive | inactive | inactive | inactive | inactive | inactive | inactive | inactive
CO[C@H]1OC2O[C@@]3(C)CC[C@H]4[C@H](C)CC[C@@H]([C@H]1C)[C@@]24OO3 (stereo partly drawn) | 25.1 nM (active) | 35.5 nM (active) | 37.9 nM (active) | 60.1 nM (active) | 15.8 nM (active) | 63.1 nM (active) | 12.6 nM (active) | 14.1 nM (active) | 21.3 nM (active) | 95.3 nM (active) | 60.1 nM (active) | 15.1 nM (active) | 15.8 nM (active) | 7.9 nM (active) | 12600 nM (active) | 11.2 nM (active) | 25.1 nM (active) | 14.1 nM (active) | 11.2 nM (active) | 22.4 nM (active)
OC[C@@H]1O[C@](CO)(O[C@H]2O[C@H](CO)[C@@H](O)[C@H](O)[C@H]2O)[C@H](O)[C@H]1O | inactive | inactive | inactive | inactive | inactive | inactive | inactive | inactive | inactive | inactive | inactive | inactive | inactive | inactive | inactive | inactive | inactive | inactive | inactive | inactive
O=C1NC(=O)C2C3C=CC(C3)C12 (stereo not drawn) | inactive | inactive | inactive | inactive | inactive | inactive | inactive | inactive | inactive | inactive | inactive | inactive | inactive | inactive | inactive | inactive | inactive | inactive | inactive | inactive
CCCCCCCCCCCC(=O)OCC(O)C1OCC(O)C1O (stereo not drawn) | inactive | inactive | inactive | inactive | inactive | inactive | inactive | inactive | inactive | inactive | inactive | inactive | inactive | inactive | inactive | inactive | inactive | inactive | inactive | inactive
COc1cccc(OC)c1C(=O)NC1C(=O)N2C1SC(C)(C)C2C(=O)O (stereo not drawn) | inactive | inactive | inactive | inactive | inactive | inactive | inactive | inactive | inactive | inactive | inactive | inactive | inactive | inactive | inactive | inactive | inactive | inactive | inactive | inactive
C[C@]12CC[C@@H]3c4ccc(O)cc4CC[C@H]3[C@@H]1C[C@H](O)C2O (stereo partly drawn) | inactive | inactive | inactive | inactive | inactive | inactive | inactive | inactive | inactive | inactive | inactive | inactive | inactive | inactive | inactive | inactive | inactive | inactive | inactive | inactive
CC[C@@]1(O)C[C@H](O[C@H]2C[C@@H](N(C)C)[C@@H](O[C@H]3C[C@@H](O)[C@@H](O[C@H]4CCC(=O)[C@@H](C)O4)[C@@H](C)O3)[C@@H](C)O2)c2c(cc3c(c2O)C(=O)c2c(O)cccc2C3=O)[C@H]1C(=O)OC | 316 nM (active) | 178 nM (active) | 1070 nM (active) | 953 nM (active) | 35.5 nM (active) | 251 nM (active) | 282 nM (active) | 39.8 nM (active) | 849 nM (active) | 1350 nM (active) | 849 nM (active) | 953 nM (active) | 355 nM (active) | 141 nM (active) | 126 nM (active) | 158 nM (active) |  | 316 nM (active) | 199 nM (active) | 141 nM (active)
CCCC[C@H](O)c1ccccc1 | inactive | inactive | inactive | inactive | inactive | inactive | inactive | inactive | inactive | inactive | inactive | inactive | inactive | inactive | inactive | inactive | inactive | inactive | inactive | inactive
CC(=O)OCC(=O)[C@@]1(O)CCC2C3CCC4=CC(=O)C=CC4(C)C3C(O)C[C@]21C (stereo partly drawn) | inactive | inactive | inactive | inactive | inactive | inactive | inactive | inactive | inactive | inactive | inactive | inactive | inactive | inactive | inactive | inactive | inactive | inactive | inactive | inactive
OCC1O[C@@H](O[C@@H]2C(CO)OC(O)C(O)C2O)C(O)C(O)C1O (stereo partly drawn) | inactive | inactive | inactive | inactive | inactive | inactive | inactive | inactive | inactive | inactive | inactive | inactive | inactive | inactive | inactive | inactive | inactive | inactive | inactive | inactive
NC[C@@H]1O[C@H](OC2[C@@H](CO)O[C@@H](OC3[C@H](O)[C@H](N)C[C@H](N)[C@H]3OC3O[C@H](CO)[C@@H](O)[C@H](O)[C@@H]3N)[C@H]2O)C(N)[C@H](O)[C@@H]1O (stereo partly drawn) | inactive | inactive | inactive | inactive | inactive | inactive | inactive | inactive | inactive | inactive | inactive | inactive | inactive | inactive | inactive | inactive | inactive | inactive | inactive | inactive
CCC(C(=O)O)C1OC(C(C)C(O)C(C)C(=O)C(CC)C2OC3(C=CC(O)C4(CCC(C)(C5CCC(O)(CC)C(C)O5)O4)O3)C(C)CC2C)C(C)CC1C (stereo not drawn) | 178 nM (active) | 126 nM (active) | 169 nM (active) | 75.7 nM (active) | 56.2 nM (active) | 199 nM (active) | 199 nM (active) | 112 nM (active) | 95.3 nM (active) | 33.8 nM (active) | 95.3 nM (active) | 67.5 nM (active) | 178 nM (active) | 79.4 nM (active) | 199 nM (active) | 158 nM (active) | 251 nM (active) | 89.1 nM (active) | 79.4 nM (active) | 158 nM (active)
CCN1CCN(C(=O)NC(C(=O)NC2C(=O)N3C(C(=O)O)=C(CSc4nnnn4C)CSC23)c2ccc(O)cc2)C(=O)C1=O (stereo not drawn) | inactive | inactive | inactive | inactive | inactive | inactive | inactive | inactive | inactive | inactive | inactive | inactive | inactive | inactive | inactive | inactive | inactive | inactive | inactive | inactive
O=C1CC[C@H](C(=O)N[C@@H]2C[C@H]2c2ccccc2)N1 | inactive | inactive | inactive | inactive | inactive | inactive | inactive | inactive | inactive | inactive | inactive | inactive | inactive | inactive | inactive | inactive | inactive | inactive | inactive | inactive
CC1OC(OC2CCC3(C)C(CCC4C3CC(O)C3(C)C(C5=CC(=O)OC5)CCC43O)C2)CC(O)C1OC1CC(O)C(OC2CC(O)C(OC3OC(CO)C(O)C(O)C3O)C(C)O2)C(C)O1 (stereo not drawn) | inactive | inactive | inactive | inactive | inactive | inactive | inactive | inactive | inactive | inactive | inactive | inactive | inactive | inactive | inactive | inactive | inactive | inactive | inactive | inactive
CC(c1ncncc1F)[C@](O)(Cn1cncn1)c1ccc(F)cc1F (stereo partly drawn) | inactive | inactive | inactive | inactive | inactive | inactive | inactive | inactive | inactive | inactive | inactive | inactive | inactive | inactive | inactive | inactive | inactive | inactive | inactive | inactive
CO/N=C(/C(=O)N[C@@H]1C(=O)N2C(C(=O)O)=C(CSC(=O)c3ccco3)CSC12)c1csc(N)n1 (stereo partly drawn) | inactive | inactive | inactive | inactive | inactive | inactive | inactive | inactive | inactive | inactive | inactive | inactive | inactive | inactive | inactive | inactive | inactive | inactive | inactive | inactive
Cc1onc(-c2c(F)cccc2Cl)c1C(=O)NC1C(=O)N2C1SC(C)(C)C2C(=O)O (stereo not drawn) | inactive | inactive | inactive | inactive | inactive | inactive | inactive | inactive |  | inactive | inactive | inactive | inactive | inactive | inactive | inactive | inactive | inactive | inactive | inactive
